The source of these data is PubChem BioAssay AID485314 (National Center for Advancing Translational Sciences (NCATS), 2010).

The whole screen tested about 340,000 compounds, of which about 4,500 (1.3%) were called active. Not shown: some 5% with an inconclusive outcome. This is one part of a sample in which actives are shown more often than they occur. A number with no mark means an inactive call. Calls follow the shape of the dose curve; as a rule, active = well fitted inhibition curve with a large enough effect; inconclusive = small, poorly fitted or top-dose-only effect, or another doubt; inactive = no such curve, though single readings can be large or run the other way.
% is scaled to controls: 0 for no effect and ±100 for the full control effect; potency is read from the fitted curve at half-maximal effect.

For the test, the target named is DNA polymerase beta (Homo sapiens) (UniProt P06746). Put plainly: qHTS Assay for Inhibitors of DNA Polymerase Beta. The conditions noted are these: Pol beta primer extension/strand displacement, fluorescence kinetic; series mostly up to 114 µM; activity change, negative = inhibition: at the top concentration. An excerpt:
The base excision repair system in human cells is a target for therapeutic modulation of the response to irradiation treatment and DNA-damaging drugs. A key enzyme in this system is the bi-functional DNA polymerase known as DNA polymerase Beta (Pol Beta). The following is a homogeneous kinetic assay to study the primer extension and strand-displacement reaction catalyzed by pol beta.
A stepwise description of the 1536-well assay is shown in next Table. Three microliters of reagents (buffer in column 3 and 4 as negative control and 10 nM Pol beta in columns 1, 2, and 5-48) was dispensed into 1,536-well black solid-bottomed plate. Compounds (23 nL) were transferred via Kalypsys pin tool equipped with 1536-pin array (10 nL slotted pins, V&P Scientific, San Diego, CA). The plates were incubated for 15 min at room temperature, and 1 uL substrate (50 nM final concentration) were added to start the reaction and immediately read at 0 min read on Viewlux reader. The plate were further incubated for 10 min at room temperature, and then read on Viewlux again. Throughout the screen, reagent bottle and all liquid lines were chilled and made light-tight to minimize reagent degradation. All screening operations were performed on a fully integrated robotic system (Kalypsys, San Diego, CA) containing one RX-130 and two RX-90 anthropomorphic robotic arms (Staubli, Duncan, SC). Library plates were screened starting from the lowest and proceeding to the highest concentration, and a double-dipping step of the highest concentration was required to access higher concentrations of compounds. Vehicle-only plates, with DMSO being pin-transferred to the entire column 5-48 compound area, were inserted uniformly at the beginning and the end of each library in order to monitor for and record any shifts in the background, which can be affected by reagent dispensers or loss in enzyme activity overtime. Screening data were corrected, normalized, and concentration-effect relationships were derived by using publicly-available curve fitting algorithms developed in-house (http://ncgc.nih.gov/pub/openhts). A four parameter Hill equation was fitted to the concentration-response data by minimizing the residual error between the modeled and observed responses.
On the technique in general: Quantitative high-throughput screening tests each substance at several concentrations.
Take `CCOc1ccc(OCC)c(NC(=O)CCS(=O)(=O)c2ccc(C)cc2)c1`: the “activity change, negative = inhibition” value is 8.41%.
The same measure, in the same setting: under `CCc1ccc(NC(=O)Cn2nnc(C(=O)NCc3ccc4c(c3)OCO4)c2N)cc1` stands 21.7%.
With `O=C(Cc1cccs1)Nc1nnc(SCc2ccc(F)cc2)s1`, the “activity change, negative = inhibition” value was -18.1%.
For `O=C1CCCC(O)=C1N=Nc1ccc(S(=O)(=O)N2CCOCC2)cc1`, the “activity change, negative = inhibition” value was -9.17%.
As to `C1=C(N2CCOCC2)/C(=C/c2nc3ccccc3[nH]2)CC1`, the Potency was 20 µM (active).
As to `CCOc1ccc(C(=O)/C=C/c2cn(CC(O)CN3CCCCCC3)c3ccccc23)cc1` (stereo not drawn), the “activity change, negative = inhibition” value was 6.41%.
Same read-out and setting: under `COc1ccc(S(=O)(=O)n2nc(C)c(S(=O)(=O)N3CCCCCC3)c2C)cc1` stands -16.8%.
On to `CCOc1ccc(NC(=O)c2c(NC(=O)Cc3ccccc3)sc3c2CCCCC3)cc1`, for which the “activity change, negative = inhibition” value was 25.9%.
Turning to `CC(C)(C)c1ccc(S(=O)(=O)Nc2ccc(O)c(Sc3nc4ccccc4s3)c2)cc1`, the “activity change, negative = inhibition” value is -0.511%.
Consider `COc1ccc(C)cc1NC(=O)CNCc1cccs1`, for which the “activity change, negative = inhibition” value was 2.69%.
Still for that read-out and setting: in the case of `Cc1ccccc1CNC(=O)c1cccc(NC(=O)c2nsc3ccccc23)c1` it was 5.88%; in that of `O=C(O)CCC(=O)N(Cc1ccccc1)Cc1ccccc1`, -17.8%.
`Cn1c(=O)oc2cc(S(=O)(=O)CCC(=O)NCCc3ccc(Cl)cc3)ccc21`: the “activity change, negative = inhibition” value is 0.302%.
The same measure, in the same setting: in the case of `CCCn1c2ccccc2c2cnn(CC(=O)N(CC)c3cc(C)ccc3C)c(=O)c21` it was 1.29%; in that of `Cc1nn(CC(=O)O)c(=O)c2cc3cc(F)ccc3n12`, 16.8%; in that of `O=C(CSc1nc2ccc(Nc3nc(N4CCOCC4)nc(N4CCOCC4)n3)cc2s1)NCc1ccco1`, -8.34%.
Consider `Cc1ccccc1N1CC(C(=O)Nc2nnc(SCCC3OCCO3)s2)CC1=O` (stereo not drawn), for which the Potency is 14.1 µM (active).
For the compound `CCOC(=O)c1ccc(NC(=O)Cc2cccs2)cc1`, the “activity change, negative = inhibition” value was 1.56%.
Take `Nc1nnnn1CC(=O)N/N=C/c1ccc(-c2cccc(Cl)c2)o1`: the “activity change, negative = inhibition” value is -21.2%.
`Cc1ccc(NC(=O)CSc2nc(CSc3ccc(C)cc3)cc(=O)[nH]2)cc1`: the “activity change, negative = inhibition” value is 0.354%.
Consider `O=C(CC1N=C2c3ccccc3N=C(SCc3cccc(Cl)c3)N2C1=O)NCc1ccc2c(c1)OCO2` (stereo not drawn), for which the “activity change, negative = inhibition” value was 1.32%.
As to `O=C(CSc1ncc(S(=O)(=O)c2ccc(Br)cc2)c(=O)[nH]1)Nc1ccc2c(c1)OCCO2`, the “activity change, negative = inhibition” value is -20%.
Regarding `CCOC(=O)Cc1csc(SCc2cc(=O)oc3cc(O)ccc23)n1`, the “activity change, negative = inhibition” value was 31.2%.
In the case of `Cc1ccc(S(=O)(=O)N2CCCc3cc(NS(=O)(=O)c4cc(C)ccc4C)ccc32)cc1`, the “activity change, negative = inhibition” value is 8.08%.
Turning to `COc1ccccc1CN1CCC(CNC(=O)c2cnn(-c3cccc(Cl)c3)c2C2CCN(C(=O)OC(C)(C)C)CC2)CC1`, the “activity change, negative = inhibition” value was -17.3%.
Take `COc1ccc(N2CCN(Cc3nc4c(c(=O)[nH]c(=O)n4C)n3Cc3ccc(Cl)cc3)CC2)cc1`: the “activity change, negative = inhibition” value is -17.7%.
For the compound `CC(C)CNC(=O)COC(=O)/C=C/c1ccco1`, the Potency is 28.2 µM (active).
`C#Cc1ccc([C@@H]2C=C(C(=O)O)O[C@H](OCCCCO)C2)cc1`: the Potency is 28.2 µM (active).
Regarding `COc1cccc(CNC(=O)Cc2csc3nc(-c4ccccc4)cn23)c1`, the “activity change, negative = inhibition” value is 0.953%.
As for `CN1C=CC=C/C1=C1\SC(=S)N(Cc2ccccc2)C1=O`, the “activity change, negative = inhibition” value was 6.67%.
As for `Cc1ccc(-c2nn(CCC(=O)Nc3ccc(OC(F)(F)F)cc3)c(=O)c3ccccc23)cc1`, the “activity change, negative = inhibition” value was 21.3%.
With `COc1cc(/C=C2/C(=O)NN(c3ccc(F)cc3)C2=O)cc([N+](=O)[O-])c1O`, the “activity change, negative = inhibition” value is -29.4%.
The same measure, in the same setting: under `COc1ccc(NC(=O)CSC2=Nc3ccccc3C3=NC(CC(=O)NCc4ccccc4OC)C(=O)N23)cc1Cl` (stereo not drawn) stands -12%; under `Cc1nonc1C(=O)N/N=C/c1ccc(O)cc1`, -11.3%.
For the compound `Cc1cc(C)c2nc(-c3ccco3)cc(C(=O)O)c2c1`, the Potency was 7.08 µM (active).
As to `COc1ccc(CCC(=O)NCCc2csc(-c3ccc(Cl)cc3)n2)cc1`, the “activity change, negative = inhibition” value was -1.93%.
Turning to `COc1cccc(-n2cc(C(=O)NCc3cccc(Cl)c3)c3ccccc3c2=O)c1`, the Potency result was “inactive”.
As to `O=C(COc1ccccc1Cl)Nc1ccc2nc(SCC(=O)N3CCCC3)sc2c1`, the “activity change, negative = inhibition” value was 2.65%.
As to `COc1cc(-c2noc(-c3ccc(N4CCCC4)c([N+](=O)[O-])c3)n2)cc(OC)c1OC`, the “activity change, negative = inhibition” value is -15.3%.
On to `CCS(=O)(=O)C1=NSC2=NC(=O)/C(=C\c3ccc(OS(=O)(=O)c4ccccc4)cc3)C(=N)N21`, for which the “activity change, negative = inhibition” value is 0.694%.
For `Cc1ccc(OCC(=O)OCc2cc(=O)n3nc(C4CC4)sc3n2)cc1C`, the “activity change, negative = inhibition” value was 35.9%.
Turning to `Cc1cccc(-c2nnc(SCC(=O)N3CCCc4ccccc43)o2)c1`, the “activity change, negative = inhibition” value was 19.1%.
Consider `COCCCNc1nc2c(-c3cccc(C(F)(F)F)c3)nnn2c2ccccc12`, for which the “activity change, negative = inhibition” value is -25.9%.
Consider `O=C(CCCN1C(=O)/C(=C/c2cccs2)SC1=S)Nc1ccc(O)cc1`, for which the “activity change, negative = inhibition” value was 9.43%.
For the compound `COc1ccccc1-c1noc(-c2ccc(NCc3ccccc3)c([N+](=O)[O-])c2)n1`, the “activity change, negative = inhibition” value is 16.2%.
`Cc1cc(=O)oc2ccc(OCC(=O)O)cc12`: the “activity change, negative = inhibition” value is -0.812%.
The same measure, in the same setting: in the case of `CCn1cc(C(=O)N2CCN(c3cc(C)ccc3C)CC2)c(=O)c2cc(S(=O)(=O)N(C)C3CCCCC3)ccc21` it was 18.9%.
For the compound `COc1ccc(C(=O)COC(=O)CCCC(=O)Nc2cc(C(F)(F)F)ccc2Cl)cc1`, the “activity change, negative = inhibition” value is -2.85%.
On to `Cc1ccc(/C=C(\C#N)C(=O)Nc2cccc3ncccc23)o1`, for which the Potency was 3.16 µM (active).
Consider `CN1C/C(=C/c2cccs2)C(=O)/C(=C\c2cccs2)C1`, for which the “activity change, negative = inhibition” value was 3.47%.
Consider `COc1ccc(-c2c3c(=O)n(C)c(=O)n(C)c3c3c(C)nc4ccccc4n23)cc1`, for which the “activity change, negative = inhibition” value is -27.7%.
With `Cc1ccc(-c2nn(-c3ccccc3)cc2/C=C2\SC(=S)N(CCCCCC(=O)O)C2=O)o1`, the Potency is 50.1 µM (active).
As for `Cc1cccc(-n2ccnc2SCC(=O)Nc2cc(C(F)(F)F)ccc2Cl)c1`, the “activity change, negative = inhibition” value was 7.77%.
`Cc1ccc(OCC(=O)OCc2cc(=O)n3nc(C4CC4)sc3n2)cc1`: the “activity change, negative = inhibition” value was -1.49%.
Take `COc1c(O)cc2oc(-c3ccc(O)c(O)c3)cc(=O)c2c1O`: the Potency is 6.31 µM (active).
Regarding `O=C(NCCCO)C(=O)Nc1c2c(nn1-c1ccc(F)cc1)CSC2`, the “activity change, negative = inhibition” value was -5.48%.
For the compound `CCOc1ccc(Nc2c(S(=O)(=O)c3ccccc3)cnc3ccccc23)cc1`, the “activity change, negative = inhibition” value is -23.2%.
Take `O=C(CCCN1C(=O)/C(=C/c2ccco2)SC1=S)Nc1ccccc1`: the Potency is 12.6 µM (active).
`CCOc1ccc(-n2c(O)c(/C=N/Nc3nnc(C)c(=O)[nH]3)c3ccccc3c2=O)cc1`: the Potency was 56.2 µM (active).
With `O=C(N/N=C/c1ccc(O)c(O)c1)C1c2ccccc2Oc2ccccc21`, the Potency is 7.08 µM (active).
Turning to `O=C(Nc1nnc(Cc2ccc(Cl)cc2)s1)c1cccnc1`, the Potency is 22.4 µM (active).
On to `COCCNC(=O)Nc1ccc2nc(-c3ccco3)c(-c3ccco3)nc2c1`, for which the Potency is 2.24 µM (active).
For `CCc1cccc(C)c1Nc1c(-c2ccc(N(C)C)cc2)nc2ncccn12`, the “activity change, negative = inhibition” value is -0.565%.
